From PubChem BioAssay
C diff HTS: C. difficile growth inhibitors, primary screen, HTS; 0.25% of 86,000 active; Clostridium difficile clinical isolate growth, OD600, 24 h; stronger effect = lower value; growth activity, negative = inhibition, % at 16 µg/mL (by protocol); AID 1259249, 2017;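 active = mean growth activity at or below -80% and every replicate also at or below -80%; inconclusive = mean at or below -80% but some replicate above -80%; inactive = mean growth activity above -80%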;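 also: 0% = DMSO wells and -100% = levofloxacin 16 µg/mL wells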
Pf Dd2 inh: P. falciparum Dd2 growth inhibitors, primary screen, SYBR Green fluorescence, single dose replicates; activity change, % at 10 µM; 72 h; stronger effect = lower value; AID 1159554, 2015; 2.3% of 94,000 active; in the data active = activity change below about -80%; inconclusive = no clear call, values can overlap the other calls
The depositor's hits bear a star; ? = inconclusive; / = no result shown; ! = a repeat was not active. Hits are enriched below; roughly 2.3% of the tested compounds scored in any of these assays.

SMILES	C diff HTS	Pf Dd2 inh
COc1ccc(NC(=O)Nc2cccc3c2O[C@@H](CN(C)S(C)(=O)=O)[C@@H](C)CN([C@H](C)CO)C3=O)cc1	-2	-3
C[C@@H]1CCCCO[C@H](CN(C)C(=O)CCCN(C)C)[C@@H](C)CN([C@H](C)CO)C(=O)c2cc(NC(=O)Nc3ccc(F)cc3)ccc2O1	2	18
Cc1ccc(S(=O)(=O)N(C)C[C@@H]2OCCCC[C@H](C)Oc3ccc(NC(=O)NC4CCCCC4)cc3C(=O)N([C@@H](C)CO)C[C@@H]2C)cc1	-4	-83*
CO[C@H]1CN(C)C(=O)c2ccc(NS(C)(=O)=O)cc2OC[C@H](C)N(Cc2cccnc2)C[C@H]1C	-2	12
N#Cc1ccc(-c2ccc(C3[C@@H]4CN(C(=O)Nc5ccc(C(F)(F)F)cc5)C[C@H]3N4)cc2)cc1 (stereo not given in full)	-96*!	?
COCC(=O)N1CC2(C1)CN(Cc1cc(F)ccc1F)[C@H](CO)c1[nH]c3cc(OC)ccc3c12	4	-87*
COCC(=O)Nc1ccc2c(c1)OC[C@H](C)N(C(=O)Cc1cccnc1)C[C@@H](C)[C@H](OC)CN(C)C2=O	5	27
CC(C)NC(=O)Nc1ccc2c(c1)C(=O)N([C@@H](C)CO)C[C@H](C)[C@@H](CN(C)CC1CCCCC1)O2	2	1
C[C@H]1CCCCO[C@@H](CN(C)S(=O)(=O)c2ccc(Cl)cc2)[C@@H](C)CN([C@@H](C)CO)C(=O)c2cc(NC(=O)CCC(F)(F)F)ccc2O1	-3	-83*
COc1ccc(-c2ccc([C@@H]3[C@H]4CN(C(=O)C5CCCC5)CC(=O)N4[C@H]3CO)cc2)cc1	-4	-66
C[C@@H]1CCCCO[C@@H](CN(C)Cc2ccc(Cl)c(Cl)c2)[C@H](C)CN([C@@H](C)CO)C(=O)c2cc(NC(=O)Nc3ccc4c(c3)OCO4)ccc2O1	-5	-55
CCCN(C)C[C@H]1OCCCC[C@@H](C)Oc2ccc(NS(=O)(=O)c3cccs3)cc2C(=O)N([C@@H](C)CO)C[C@@H]1C	-2	-90*
C[C@H](CO)N1C[C@H](C)[C@@H](CN(C)Cc2ccc(C(=O)Nc3ccccc3N)cc2)Oc2c(NC(=O)Nc3ccc(F)cc3)cccc2C1=O	-4	-85*
COc1ccc(S(=O)(=O)Nc2ccc3c(c2)C(=O)N([C@@H](C)CO)C[C@H](C)[C@H](CN(C)C(=O)Nc2ccc(C(F)(F)F)cc2)OCCCC[C@H](C)O3)cc1	11	-56
C[C@H](NC(=O)C[C@@H]1C[C@@H]2c3cc(NC(=O)CC4CC4)ccc3O[C@@H]2[C@@H](CO)O1)c1ccccc1	1	1
C[C@H]1CN([C@@H](C)CO)C(=O)Cc2cc(NC(=O)Nc3ccc4c(c3)OCO4)ccc2O[C@@H]1CN(C)Cc1ccc(Oc2ccccc2)cc1	4	-36
O=C(C[C@H]1CC[C@H]2[C@@H](COC[C@@H](O)CN2C(=O)Nc2ccc(Cl)c(Cl)c2)O1)NC1CCC1	-99*!	/
C[C@@H]1CN([C@H](C)CO)C(=O)c2cc(NC(=O)Cc3ccccc3)ccc2O[C@@H](C)CCCCO[C@@H]1CN(C)Cc1ccc(Cl)c(Cl)c1	6	-55
C[C@@H]1CCCCO[C@@H](CN(C)S(=O)(=O)c2ccc(F)cc2)[C@H](C)CN([C@@H](C)CO)C(=O)c2cc(NC(=O)Nc3ccc(C(F)(F)F)cc3)ccc2O1	/	11
COc1ccc(S(=O)(=O)N[C@@H]2CC[C@H](CCn3cc(-c4ccccc4F)nn3)O[C@@H]2CO)cc1	-1	-92*
O=S(=O)(c1ccc(F)cc1)N1CCCCN2[C@@H](CO)[C@H](c3ccc(C#CC4CCCC4)cc3)[C@@H]2C1	21	-49
CO[C@@H]1CN(C)C(=O)c2cc(NC(=O)Nc3cccc(F)c3)ccc2OC[C@@H](C)N(C(=O)Nc2cccc(F)c2)C[C@H]1C	/	-48
C[C@@H]1CN([C@H](C)CO)C(=O)c2cccc(NC(=O)Nc3ccccc3)c2O[C@@H]1CN(C)Cc1ccc(C(=O)O)cc1	-3	10
C[C@H]1CCCCO[C@@H](CN(C)C(=O)Nc2ccccc2)[C@@H](C)CN([C@@H](C)CO)C(=O)c2cc(NC(=O)Cc3ccccc3)ccc2O1	/	7
CC(C)(C)S(=O)N1Cc2cc(C(=O)Nc3ccc(-c4ccccc4)cc3)nc(-c3cccc(-c4cccc(F)c4)c3)c2[C@@H]1CCO (stereo not given in full)	-17	-64
SMILES	C diff HTS	Pf Dd2 inh
COc1ccc2c3c(n(C)c2c1)[C@H](CO)NCC31CCN(Cc2ccccc2F)CC1	14	?
C[C@@H]1CCCCO[C@@H](CN(C)S(=O)(=O)c2cccs2)[C@@H](C)CN([C@@H](C)CO)C(=O)c2cc(NC(=O)Nc3ccc4c(c3)OCO4)ccc2O1	8	-67
C[C@H]1CN([C@@H](C)CO)C(=O)c2ccccc2-c2ccccc2CO[C@H]1CN(C)Cc1ccc(Oc2ccccc2)cc1	22	-87*
CCCNC(=O)N[C@H]1CC[C@H](CC(=O)NC2CCCCC2)O[C@@H]1CO	-1	1
CC(C)C(=O)Nc1ccc2c(c1)C(=O)N(C)[C@@H]1CC[C@@H](CC(=O)NCCc3ccccc3)O[C@@H]1CO2	-1	20
COc1ccc(CN(C)C[C@H]2OCCCC[C@H](C)Oc3ccc(NC(=O)c4ccncc4)cc3C(=O)N([C@H](C)CO)C[C@@H]2C)cc1	-1	-21
CO[C@@H]1CN(C)C(=O)c2ccc(NC(C)=O)cc2OC[C@@H](C)N(Cc2ccncc2)C[C@H]1C	-1	25
COCC(=O)N1CCC2(CC1)CN(Cc1ccccc1Cl)[C@@H](CO)c1[nH]c3cc(OC)ccc3c12	3	?
CNC[C@@H]1Oc2ccc(NC(=O)CCN3CCOCC3)cc2C(=O)N([C@@H](C)CO)C[C@H]1C	1	13
C[C@H]1CCCCO[C@H](CN(C)C(=O)Nc2cccc3ccccc23)[C@@H](C)CN([C@@H](C)CO)C(=O)c2cc(NC(=O)c3ccccc3)ccc2O1	-3	-41
C[C@@H]1CCCCO[C@H](CN(C)C(=O)Nc2cccc3ccccc23)[C@@H](C)CN([C@@H](C)CO)C(=O)c2cc(NC(=O)c3ccccc3)ccc2O1	4	-82*
Cc1ccc(S(=O)(=O)N(C)C[C@H]2OCCCC[C@@H](C)Oc3ccc(NC(=O)NC4CCCCC4)cc3C(=O)N([C@@H](C)CO)C[C@@H]2C)cc1	-5	?
C[C@H](CO)N1C[C@H](C)[C@@H](CN(C)C(=O)NC2CCCCC2)OCCCC[C@H](C)Oc2ccc(NC(=O)Nc3ccccc3)cc2C1=O	3	20
C[C@@H]1CN([C@H](C)CO)C(=O)c2cc(NC(=O)Nc3ccc(F)cc3)ccc2O[C@@H](C)CCCCO[C@@H]1CN(C)S(=O)(=O)c1cccs1	-5	-84*
Cc1noc(C)c1S(=O)(=O)Nc1ccc2c(c1)C(=O)N([C@H](C)CO)C[C@H](C)[C@@H](CN(C)S(=O)(=O)c1ccc(Cl)cc1)OCCCC[C@H](C)O2	8	-42
C[C@@H]1CN([C@H](C)CO)C(=O)c2cccc(NC(=O)Nc3ccc4c(c3)OCO4)c2O[C@H]1CN(C)Cc1ccc(C(=O)Nc2ccccc2N)cc1	/	-86*
C[C@H](CO)N1C[C@H](C)[C@@H](CN(C)Cc2ccc(Oc3ccccc3)cc2)Oc2ccc(NC(=O)Cc3cn(C)c4ccccc34)cc2C1=O	11	-84*
